# PubChem BioAssay (NCI)
# About 79,000 compounds went through this panel and 15% of them were active in at least one assay; those are over-represented in the sample as a whole. Values without a mark were called inactive. Active and inactive are the calls of the source. Cut-off read from the data, not from the text of the source: active = growth inhibition above about 70%; inactive = the rest.
# How the values were obtained:
# [1] = NCI Yeast Anticancer Drug Screen. Data for the wt1 strain (AID 149);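 note: 0% = growth of vehicle-treated wt1 cultures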; settings: S. cerevisiae wt1 strain (SPY 50644) growth inhibition, hits give high values
# Procedure, shortened: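 Yeast wt1 strain exposed to compounds; growth inhibition measured relative to vehicle-treated controls.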
# [2] = NCI Yeast Anticancer Drug Screen. Data for the rad50EPP+ strain (AID 151);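 note: 0% = growth of vehicle-treated control cultures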; settings: S. cerevisiae rad50 mutant strain, hits give high values
# Procedure, shortened: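 Read-out is yeast growth inhibition relative to vehicle; cells used were the rad50EPP+ strain.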
# [3] = NCI Yeast Anticancer Drug Screen. Data for the mgt1 strain (AID 153); settings: S. cerevisiae mgt1 mutant growth inhibition, hits give high values
# Procedure, shortened: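 Measured: inhibition of mgt1 yeast growth by compound, normalized to vehicle-treated cultures.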
# [4] = NCI Yeast Anticancer Drug Screen. Data for the rad50 strain (AID 155);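 note: 0% = growth of vehicle-only cultures of the same strain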; settings: S. cerevisiae rad50 strain growth inhibition, hits give high values
# Procedure, shortened: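 Yeast carrying a defined DNA repair defect were exposed to test compounds, and growth was compared with vehicle-treated controls to give percent inhibition.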
# [5] = NCI Yeast Anticancer Drug Screen. Data for the mec2-1 strain (AID 157); settings: S. cerevisiae mec2-1 strain, hits give high values
# Procedure, shortened: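 Using mec2-1 yeast: add compound, measure growth, express inhibition versus vehicle-treated cultures.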
# [6] = NCI Yeast Anticancer Drug Screen. Data for the rad14 strain (AID 159);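 note: 0% = growth of vehicle-treated control cultures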; settings: S. cerevisiae rad14 strain growth inhibition, hits give high values
# Procedure, shortened: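 Yeast cells carrying a defined DNA-repair defect were exposed to compounds, and growth inhibition was calculated relative to vehicle-treated control cultures.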
# [7] = NCI Yeast Anticancer Drug Screen. Data for the CLN2oe strain (AID 163);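 note: 0% = growth of vehicle-only control cultures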; settings: S. cerevisiae CLN2oe strain, hits give high values
# Procedure, shortened: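 Whole-cell yeast growth assay. A strain engineered for altered cell-cycle control received compound, and inhibition relative to vehicle-treated cultures was recorded.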
# [8] = NCI Yeast Anticancer Drug Screen. Data for the cln2 rad14 strain (AID 165);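 note: 0% = growth equal to vehicle treated cultures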; settings: S. cerevisiae cln2 rad14 strain, hits give high values
# Procedure, shortened: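 Yeast strain cln2 rad14, bearing defects in cell cycle control and DNA repair, serves as the test system; values reflect growth inhibition compared with vehicle.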
# [9] = NCI Yeast Anticancer Drug Screen. Data for the bub3 strain (AID 167); settings: S. cerevisiae bub3 mutant strain, hits give high values
# Procedure, shortened: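 Compounds were applied to a genetically altered yeast strain carrying a cell-cycle control defect. Growth inhibition was scored against vehicle-treated controls.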
# [10] = NCI Yeast Anticancer Drug Screen. Data for the mlh1 strain (AID 171);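 note: 0% = growth of vehicle-treated control cultures of the same strain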; settings: S. cerevisiae mlh1 strain growth inhibition, hits give high values
# Procedure, shortened: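 A yeast strain with a defined genetic lesion serves as the test organism. Cultures receive compound or vehicle, and growth is measured.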
# [11] = NCI Yeast Anticancer Drug Screen. Data for the sgs1 strain (AID 173);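 note: 0% = growth of vehicle-only control cultures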; settings: S. cerevisiae sgs1 mutant, hits give high values
# Procedure, shortened: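 A genetically defined yeast mutant is incubated with the test compound, and its growth is compared to that of the same strain given vehicle.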
# [12] = NCI Yeast Anticancer Drug Screen. Data for the mlh1 rad18 strain (AID 175); settings: S. cerevisiae mlh1 rad18 strain growth inhibition, hits give high values
# Procedure, shortened: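 Steps: expose repair-defective yeast to compound; measure growth; express inhibition against vehicle-treated controls.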
# [13] = NCI Yeast Anticancer Drug Screen. Data for the rad18 strain (AID 177); settings: S. cerevisiae rad18 mutant growth inhibition, hits give high values
# Procedure, shortened: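 Measured value is growth inhibition of a yeast strain bearing a DNA repair alteration, referenced to vehicle-treated cells.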
# [14] = at 5.0 µM (retest, dose inferred, filed as 0.5)
# [15] = at 50.0 µM (retest, dose inferred, filed as 5.0)
structure (smiles),measurement,setting,value
O=C1C=CC(=Nc2ccc3c(c2)Cc2cc(Cl)ccc2-3)O1,growth inhibition,[1]; at 1.2 µM,-3%
same,growth inhibition,[1]; at 3.7 µM,10%
same,growth inhibition,[1]; at 11.0 µM,56%
same,growth inhibition,[1]; at 33.0 µM,99% (active)
same,growth inhibition,[1]; at 100.0 µM,98% (active)
same,growth inhibition,[2]; at 1.2 µM,78% (active)
same,growth inhibition,[2]; at 3.7 µM,90% (active)
same,growth inhibition,[2]; at 11.0 µM,98% (active)
same,growth inhibition,[2]; at 33.0 µM,99% (active)
same,growth inhibition,[2]; at 100.0 µM,96% (active)
same,growth inhibition,[3]; at 1.2 µM,2%
same,growth inhibition,[3]; at 3.7 µM,20%
same,growth inhibition,[3]; at 11.0 µM,68%
same,growth inhibition,[3]; at 33.0 µM,99% (active)
same,growth inhibition,[3]; at 100.0 µM,99% (active)
same,growth inhibition,[4]; at 1.2 µM,-1%
same,growth inhibition,[4]; at 3.7 µM,24%
same,growth inhibition,[4]; [14],25%
same,growth inhibition,[4]; at 11.0 µM,78% (active)
same,growth inhibition,[4]; at 33.0 µM,99% (active)
same,growth inhibition,[4]; [15],99% (active)
same,growth inhibition,[4]; at 50.0 µM,99.5% (active)
same,growth inhibition,[4]; at 100.0 µM,96% (active)
same,growth inhibition,[5]; at 1.2 µM,6%
same,growth inhibition,[5]; at 3.7 µM,19%
same,growth inhibition,[5]; [14],34%
same,growth inhibition,[5]; at 11.0 µM,68%
same,growth inhibition,[5]; at 33.0 µM,99% (active)
same,growth inhibition,[5]; [15],100% (active)
same,growth inhibition,[5]; at 50.0 µM,99% (active)
same,growth inhibition,[5]; at 100.0 µM,98% (active)
same,growth inhibition,[6]; at 1.2 µM,10%
same,growth inhibition,[6]; at 3.7 µM,32%
same,growth inhibition,[6]; at 11.0 µM,91% (active)
same,growth inhibition,[6]; at 33.0 µM,99% (active)
same,growth inhibition,[6]; at 100.0 µM,97% (active)
same,growth inhibition,[7]; at 1.2 µM,-1%
same,growth inhibition,[7]; at 3.7 µM,3%
same,growth inhibition,[7]; at 11.0 µM,23%
same,growth inhibition,[7]; at 33.0 µM,98% (active)
same,growth inhibition,[7]; at 100.0 µM,97% (active)
same,growth inhibition,[8]; [14],7%
same,growth inhibition,[8]; [15],99% (active)
same,growth inhibition,[8]; at 50.0 µM,98.2% (active)
same,growth inhibition,[9]; at 1.2 µM,4%
same,growth inhibition,[9]; at 3.7 µM,12%
same,growth inhibition,[9]; [14],7%
same,growth inhibition,[9]; at 11.0 µM,96% (active)
same,growth inhibition,[9]; at 33.0 µM,99% (active)
same,growth inhibition,[9]; [15],99% (active)
same,growth inhibition,[9]; at 50.0 µM,99.7% (active)
same,growth inhibition,[9]; at 100.0 µM,97% (active)
same,growth inhibition,[10]; at 1.2 µM,9%
same,growth inhibition,[10]; at 3.7 µM,21%
same,growth inhibition,[10]; at 11.0 µM,74% (active)
same,growth inhibition,[10]; at 33.0 µM,99% (active)
same,growth inhibition,[10]; at 100.0 µM,98% (active)
same,growth inhibition,[11]; at 1.2 µM,11%
same,growth inhibition,[11]; at 3.7 µM,48%
same,growth inhibition,[11]; at 11.0 µM,88% (active)
same,growth inhibition,[11]; at 33.0 µM,99% (active)
same,growth inhibition,[11]; at 100.0 µM,98% (active)
same,growth inhibition,[12]; [14],32%
same,growth inhibition,[12]; [15],99% (active)
same,growth inhibition,[12]; at 50.0 µM,84.2% (active)
same,growth inhibition,[13]; at 1.2 µM,10%
same,growth inhibition,[13]; at 3.7 µM,36%
same,growth inhibition,[13]; at 11.0 µM,95% (active)
same,growth inhibition,[13]; at 33.0 µM,99% (active)
same,growth inhibition,[13]; at 100.0 µM,97% (active)
